From PubChem BioAssay (NCATS) come the findings set out here.

The subject of assay [1] is Zika virus NS2B-NS3 protease (linked construct). Put plainly: Primary screen NINDS Rhodamine qHTS for Zika virus inhibitors (AID 1347160). Note: nearly all actives have a fitted effect of over 55% in size. In a few lines: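 Aprotinin served as in-plate control. Conditions: 25 nM linked NS2B-NS3, pH 8.0 Tris buffer, titrated compounds, 15 min preincubation and 15 min reaction with 1.5 microM Rhod110 substrate at room temperature.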
On the technique in general: Quantitative high-throughput screening tests each substance at several concentrations.

Assay [2] concerns the target Calcium and integrin-binding protein 1 (Homo sapiens) (UniProt Q99828). Kind of assay: Primary qHTS for Identification of Calcium Integrin Binding Protein 1 (CIB1) Competitor (AID 1508620).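 Note: GST tagged CIB1 binding a fluorescein labelled alphaIIb integrin peptide tracer; top concentration of the series differs between compounds; % is set by controls: 0 for no effect and ±100 for the full control effect.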 The method, boiled down: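 CIB1-GST (1 uM final) and compound incubated 15 min at room temperature before adding FITC-alphaIIb peptide tracer (100 nM final). Competition for binding read by fluorescence polarization (ex 480, em 540) after another 15 min at room temperature.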

Assay [3] in a line: Primary qHTS for inhibitors of nuclear receptor binding SET domain protein 2 (NSD2) in an isogenic RCH-ACV NSD2 p.E1099K mutant (9B) (AID 1645876). Note: potency is the fitted concentration of half-maximal effect; nearly all actives have a fitted effect of over 70% in size.
Assay [4] is described as follows: Primary qHTS for inhibitors of nuclear receptor binding SET domain protein 2 (NSD2) in an RCH-ACV wild type WT cells (2C) (AID 1645877). Note: potency is the fitted concentration of half-maximal effect; nearly all actives have a fitted effect of over 70% in size.
Assay [5] addresses Glutathione peroxidase 1 (Homo sapiens) (UniProt P07203). Kind of assay: Primary qHTS Assay for Inhibitors of Recombinant Selenoprotein Glutathione Peroxidase 1 (GPX1) (AID 1845191). Note: nearly all actives have a fitted effect of over 65% in size. Note: potency is the fitted concentration of half-maximal effect. The method, boiled down:
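NADPH consumption tracked by fluorescence at 340/450 nm between t=0 and t=15 min, room temperature. Final mix: 10 nM GPX1, 100 nM glutathione reductase, 1 mM GSH, 0.5 mM NADPH, 0.5 mM cumene hydroperoxide, 0.01% BSA; 30 min compound–enzyme preincubation.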

The target of assay [6] is Phospholipid hydroperoxide glutathione peroxidase GPX4 (Homo sapiens) (UniProt P36969). Put plainly: Primary qHTS Assay for Inhibitors of Recombinant Selenoprotein Glutathione Peroxidase 4 (GPX4) (AID 1845192). Note: nearly all actives have a fitted effect of over 65% in size. The settings on record: outcome: dose series up to 50 µM unless noted. In a few lines: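 NADPH consumption followed by fluorescence at 340/450 nm, t=0 and after 15 min at room temperature. Reaction started with cumene hydroperoxide (0.5 mM final) after 30 min compound–GPX4 preincubation; final 200 nM GPX4, 100 nM GR, 1 mM GSH, 0.5 mM NADPH.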

Assay [7] concerns the target Luciferin 4-monooxygenase (Photinus pyralis) (UniProt P08659). Put plainly: Primary firefly luciferase (FLuc) qHTS assay for identification of artifact compounds. (AID 1845220). Note: nearly all actives have a fitted effect of over 60% in size. In a few lines: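 FLuc 10 nM; luciferin 10 uM; ATP 10 uM; Tris-acetate pH 7.6, Mg-acetate 10 mM; 15 min RT preincubation; 5 min reaction; luminescence.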
The subject of assay [8] is Nanoluciferase (engineered Oplophorus gracilirostris luciferase). Put plainly: Primary Nanoluciferase (NLuc) qHTS assay for identification of artifact compounds. (AID 1845222).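 Note: NLuc secreted into diluted conditioned medium of S16 cells; 0% = DMSO and -100% = no enzyme.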 In a few lines:
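NLuc from S16 cell medium (1:55) plus test compounds, 15 min, room temperature. Luminescence after Nano-Glo (1:100) addition, 5 min.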

Assay [9] can be described thus: qHTS drug screen for cell cycle checkpoint inhibitors in PARPi-resistant BRCA-mutant ovarian cancer cell lines. (AID 1963452; calls by dose curve). The settings on record: PEO1/OlaR viability, CellTiter-Glo luminescence, 96 h, stronger effect = lower value. The method, boiled down: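 PEO1, PEO4 and PEO1/OlaR ovarian cancer cells, 600 per well, exposed 96 h at 37C to a dilution series. Viability read by CellTiter-Glo luminescence, normalized to DMSO and empty wells; activity summarized as Z-AUC.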

In another assay the test system is HaCat. Kind of assay: Cytotoxic Profiling of Annotated Libraries Using Quantitative High-Throughput Screening (AID 1296008). Note: % is set by controls: 0 for no effect and ±100 for the full control effect; nearly all actives have a fitted effect of over 60% in size. The settings on record: Five cell lines viability, CellTiter-Glo ATP luminescence, 48-72 h; max response: stronger effect = lower value. The method, boiled down: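 Cytotoxicity was measured as CellTiter-Glo ATP luminescence, read after 10 min at room temperature. Compound treatment of the cells lasted 48 or 72 hr at 37 degrees Celsius in a qHTS format.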

The subject of another assay is C33A. Put plainly: Primary qHTS to identify gynecologic anti-cancer compounds using libraries of approved drugs and bioactive compounds (AID 1345084). Note: % is set by controls: 0 for no effect and ±100 for the full control effect; nearly all actives have a fitted effect of over 55% in size. As to conditions: Gynecologic cancer cell panel viability, ATPlite luminescence, 48 h; series mostly up to 57.5 µM. In a few lines:
(§1)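 Cells, 1,000 per well, plated 16 h, then exposed 48 h at 37 C to compounds. Viability by ATPlite luminescence after 15 min at room temperature.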

Another assay deals with CASKI. The assay is described as above. The settings on record: Gynecologic cancer cell panel viability, ATPlite luminescence, 48 h; series mostly up to 57.5 µM. In a few lines:
as §1
On the technique in general: In ATP-based viability assays light output follows the ATP content of the culture.

Another assay relates to Es-2. Described as above. The settings on record: Gynecologic cancer cell panel viability, ATPlite luminescence, 48 h; series mostly up to 57.5 µM. The method, boiled down: as §1
Another assay relates to HeLa. The description is as above. The settings on record: Gynecologic cancer cell panel viability, ATPlite luminescence, 48 h; series mostly up to 57.5 µM. In a few lines: as §1
Another assay deals with Hek293T. The description is as above. As to conditions: Gynecologic cancer cell panel viability, ATPlite luminescence, 48 h, control line for the selectivity index; series mostly up to 57.5 µM. The method, boiled down:
as §1

A further assay relates to JEG-3. The description is as above. As to conditions: Gynecologic cancer cell panel viability, ATPlite luminescence, 48 h; series mostly up to 57.5 µM. The method, boiled down: as §1
For a further assay, the system named is OV90. The description is as above. The settings on record: Gynecologic cancer cell panel viability, ATPlite luminescence, 48 h; series mostly up to 57.5 µM. The method, boiled down:
as §1

A further assay relates to Tov-21-G. Described as above. The settings on record: Gynecologic cancer cell panel viability, ATPlite luminescence, 48 h; series mostly up to 57.5 µM. The method, boiled down: as §1
The next assay relates to Tov112D. The assay is described as above. As to conditions: Gynecologic cancer cell panel viability, ATPlite luminescence, 48 h; series mostly up to 57.5 µM. In a few lines:
as §1

Assay [10] is described as follows: Primary redox qHTS assay for identification of artifact compounds. (AID 1845223).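 Note: 0% = DMSO and 100% = reference compound.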 In a few lines: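 Redox-cycling detection via DTT (250 uM final) oxidation coupled to Amplex Red (25 uM)/HRP (250 mU/mL) in HBSS. 15 min preincubation plus 30 min after DTT, room temperature. Ex/Em 525/598 nm; 4-parameter Hill fit against DMSO and 10 uM DA3003.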
[11] abbreviates: measured here: PEO1 parental Z-AUC.

Several values for one entry are separate records, joined by “and”; a condition that tells them apart may be missing. Equal values may be shown once. Results filed as inconclusive are left out. Activity calls are given as the source filed them. Unless noted, calls come from the whole dose curve; as a rule, active = well fitted curve in the direction sought with a large enough effect; inconclusive = small, poorly fitted or top-dose-only effect, or another doubt; inactive = no such curve, though single readings can be large; an effect the other way counts as inactive or inconclusive.

Phospholipid hydroperoxide glutathione peroxidase GPX4 (Homo sapiens), sequence (P36969 whole entry, looked up): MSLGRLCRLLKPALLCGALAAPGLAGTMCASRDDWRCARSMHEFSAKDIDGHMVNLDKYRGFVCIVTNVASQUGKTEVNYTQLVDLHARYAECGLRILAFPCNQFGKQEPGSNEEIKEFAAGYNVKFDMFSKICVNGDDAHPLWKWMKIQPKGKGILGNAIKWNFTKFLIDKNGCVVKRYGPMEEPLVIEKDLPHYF
Calcium and integrin-binding protein 1 (Homo sapiens), sequence (Q99828 whole entry, looked up): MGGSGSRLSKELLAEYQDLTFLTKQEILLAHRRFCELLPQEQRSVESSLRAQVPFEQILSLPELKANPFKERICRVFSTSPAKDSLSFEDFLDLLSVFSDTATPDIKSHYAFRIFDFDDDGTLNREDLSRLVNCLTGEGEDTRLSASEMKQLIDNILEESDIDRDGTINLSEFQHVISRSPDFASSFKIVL
Glutathione peroxidase 1 (Homo sapiens), sequence (P07203 whole entry, looked up): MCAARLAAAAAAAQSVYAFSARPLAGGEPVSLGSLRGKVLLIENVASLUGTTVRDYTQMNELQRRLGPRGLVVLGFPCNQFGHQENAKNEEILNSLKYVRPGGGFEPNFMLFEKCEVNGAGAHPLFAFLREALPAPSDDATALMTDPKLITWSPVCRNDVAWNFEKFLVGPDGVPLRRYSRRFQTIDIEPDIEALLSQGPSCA

As for `CC(C)N(CCCNC(=O)Nc1ccc(C(C)(C)C)cc1)C[C@H]1O[C@@H](n2cc(Br)c3c(N)ncnc32)[C@H](O)[C@@H]1O`, the Potency result (in assay [1]; in assay [5]; in assay [6]; in assay [7]; in [8]; with C33A) was “inactive” in each case. For the same molecule, the Potency result in the assay on CASKI, in the assay on Es-2, in the assay on HeLa, in the assay with Hek293T, in the assay with JEG-3 and in the assay on OV90 was “inactive” in each case. Moreover, the Potency result in the assay with Tov-21-G and in the assay with Tov112D was “inactive” throughout. Also, in assay [2], the result was inactive. For the same molecule, the Potency in assay [3] was 12.9 µM (active) and 16.6 µM (active); in assay [4] it was 12.9 µM (active) and 14.8 µM (active). In addition, the Z-AUC was 0.222 (inactive) in assay [9], 0.00626 in assay [9] (setting [11]) and -0.104 in assay [9] (measured here: PEO4 Z-AUC). Moreover, the max response in the assay on HaCat is -3.75% (inactive).

`Cn1cnc(-c2nccc3c(=O)[nH]c(OCCCC(F)(F)F)nc23)c1`: the Potency entry (in [1]; in assay [7]; in assay [10]; in the assay on C33A; in the assay with CASKI; with HeLa) was “inactive” throughout. The Potency result in the assay with Tov112D is “inactive”. Further, the results for the Potency in [3], in assay [4] and in [5] were 2.9 µM (active), 2.58 µM (active) and 8.06 µM (active), respectively.

Regarding `Cn1nccc1Nc1nccc(-c2ccn([C@H](CO)c3ccc(Cl)c(F)c3)c(=O)c2)n1`, the Potency result (in [1]; in assay [5]; in assay [6]; in assay [7]; in [10]; with C33A) was “inactive” in each case. The Potency entry with CASKI, with Es-2, in the assay with Hek293T, in the assay on Tov-21-G and in the assay on Tov112D was “inactive” each time. In addition, in assay [2], the outcome was inactive. Also, the Potency in [3] was 7.28 µM (active) and 7.42 µM (active); in assay [4], 10.3 µM (active) and 8.33 µM (active). Moreover, the Z-AUC in assay [9] was -0.731 (inactive); in [9] (setting [11]), -0.241; in [9] (measured here: PEO4 Z-AUC), -0.296.

In the case of `C=C(C)[C@@H]1CC[C@]2(C(=O)O)CC[C@]3(C)C(CCC4[C@@]5(C)C[C@@H](O)[C@H](O)C(C)(C)C5CC[C@]43C)C12` (some centres undefined), the Potency result (in [1]; in assay [5]; in assay [6]; in [7]; in assay [10]; in the assay on C33A) was “inactive” each time. In addition, the Potency entry with CASKI, with Es-2, in the assay on HeLa, with Hek293T, in the assay on JEG-3 and in the assay with OV90 was “inactive” throughout. The Potency result in the assay with Tov-21-G and in the assay with Tov112D was “inactive” each time. Besides, the result in assay [2] was inactive. Also, in the assay with HaCat, the max response was -24.1% (inactive).

Turning to `CC(C)CCC[C@@H](C)[C@H]1CC[C@H]2[C@@H]3CC=C4C[C@@H](OC(=O)NCCN(C)C)CC[C@]4(C)[C@H]3CC[C@]12C`, the Potency entry (in [1]; in [6]; in [7]; in [8]; in assay [10]; in the assay on C33A) was “inactive” each time. For the same molecule, the Potency entry in the assay on Es-2, in the assay with HeLa, in the assay on Hek293T, with JEG-3, in the assay on OV90 and with Tov-21-G was “inactive” each time. In addition, the Potency entry in the assay with Tov112D is “inactive”. The result in [2] was inactive. Also, the max response in the assay with HaCat is -22.1% (inactive).

On to `Cn1cc(-c2cnc3ccc4ccc(CS(=O)(=O)NCc5ccccn5)cc4c(=O)c3c2)cn1`, for which the Potency result in [1], in [5], in [6], in assay [7], in assay [8] and in assay [10] was “inactive” each time. Further, the Potency entry in the assay with C33A, in the assay with CASKI, in the assay with Es-2, in the assay on HeLa, in the assay with Hek293T and in the assay on JEG-3 was “inactive” throughout. In addition, the Potency result with OV90 and in the assay with Tov-21-G was “inactive” throughout. Moreover, the Potency in [3] was 20.9 µM (active); in assay [4], 23 µM (active). For the same molecule, the Z-AUC is -1.05 (inactive) in assay [9], -0.542 in assay [9] (setting [11]) and -0.899 in [9] (measured here: PEO4 Z-AUC). The max response in the assay with HaCat is -3.23% (inactive).
